# Laboratory results taken from PubChem BioAssay (EPA / NIEHS).
# Activity calls are given as the source filed them. Rule for the calls: active = hit-call score of the fitted dose curve at least 0.9, where 1 is the maximum; inactive = score below 0.9.
# Tested on: not listed separately
# Experiment: CCTE_Deisenroth_DEVTOX-GLR_Pluri_CellCount: Viability Assessment in CCTE's DevTox GLR-Pluri Assay Evaluation of Total Cell Counts, Deisenroth Lab (AID 2284430)
# In short: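 RUES2-GLR human pluripotent cells, seeded 24 h, then differentiated 48 h with two chemical exposures 24 h apart; 10-point series 1 nM - 200 uM. Fixed, nuclear-stained, imaged (5 fields/well); nuclei count as % change vs 0.2% DMSO.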
Compound,AC50,outcome
CCCCOC(=O)c1ccc(O)cc1,19800 nM (active),
CO[C@H]1/C=C/O[C@@]2(C)Oc3c(C)c(O)c4c(O)c(c(/C=N/N5CCN(C)CC5)c(O)c4c3C2=O)NC(=O)/C(C)=C\C=C\[C@H](C)[C@H](O)[C@@H](C)[C@@H](O)[C@@H](C)[C@H](OC(C)=O)[C@@H]1C,19800 nM (active),
OCCO,,inactive
CC/C(=C(/CC)c1ccc(O)cc1)c1ccc(O)cc1,1450 nM (active),

# Tested on: TTR (gene 7276)
# Experiment: CCTE_GLTED_hTTR_0.125uM: CCTE's human Transthyretin (hTTR) Inhibition Assay, with 0.125uM TTR, Great Lakes Toxicology and Ecology Division (GLTED) Lab (AID 2284431);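 note: hits lower the fluorescence signal relative to DMSO baseline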
# In short: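 Probe-displacement format: chemicals competing for the T4 site release ANSA from 0.125uM TTR during a 2 h incubation, measured by fluorescence at 380 excitation and 475 emission.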
Compound,AC50,outcome
CCCOC(=O)c1cc(O)c(O)c(O)c1,260 nM (active),
O=C(O)Cc1cc(I)c(Oc2ccc(O)c(I)c2)c(I)c1,22.4 nM (active),
CCCCCCCCOC(=O)c1cc(O)c(O)c(O)c1,512 nM (active),
CN(C)c1ccc(C(=C2C=CC(=[N+](C)C)C=C2)c2ccc(N(C)C)cc2)cc1,21600 nM (active),
CCCCOC(=O)c1ccc(O)cc1,2260 nM (active),
CCCCCCCCCC(=O)O,7040 nM (active),
Cc1oc2c(NC(=O)c3c(Cl)cccc3Cl)cccc2c1C(C)(C)O,1470 nM (active),
CC/C(=C(/CC)c1ccc(O)cc1)c1ccc(O)cc1,21 nM (active),
COCC(C)OCC(C)OCC(C)O (stereo unspecified),,inactive
CCCCCCCCOc1ccc(C(=O)c2ccccc2)c(O)c1,25000 nM (active),
CCCCCc1ccc(N)cc1,26300 nM (active),
CC(C)(c1cc(Br)c(O)c(Br)c1)c1cc(Br)c(O)c(Br)c1,22.8 nM (active),
